Source: PubChem BioAssay (National Center for Advancing Translational Sciences (NCATS))
G9a inh – G9a (human) methyltransferase inhibition; Q96KQ7; G9a H3K9 monomethylation, AlphaScreen, 2 h; Potency, µM (titrated, usually from 102 µM), for the others: at the top dose activity, negative = inhibition, actives largely listed as inhibitors; 350,000 compounds, 8.8% hits; further: on the % scale 0 is the no-effect control and ±100 the full control effect; nearly all actives have a fitted effect of over 75% in size
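Step 1: enzyme (final 20 nM) with compound, 15 min RT. Step 2: substrate peptide 500 nM and SAM 20 uM, 2 h RT. Step 3: anti-H3K9me1 antibody and AlphaScreen beads, 10 min, then plate read.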
Sfp PPTase inh – inhibitors of Bacillus subtilis Sfp phosphopantetheinyl transferase | Biochemical Sfp PPTase activity, qHTS | 310,000 compounds, 3.5% hits | AID 1490 | Potency, µM, inactives show largest response in the series, negative = inhibition, usual class: inhibitors | Q9F4F7;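 further: the enzyme is Sfp with the accession as filed and its product quenches rhodamine fluorescence; 0% = enzyme reaction without inhibitor and -100% = no enzyme wells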
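After 15 min at room temperature with compound, 15 nM Sfp received 5 uM rhodamine-CoA plus 12.5 uM BHQ-2-ybbR (50 mM Hepes pH 7.6, 10 mM MgCl2). Rate came from the fluorescence difference over 30 min, ex 525/em 598 nm.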
BAZ2B block – inhibitors of human BAZ2B bromodomain; Potency, µM (titrated, usually from 114 µM), for the others: at the highest dose activity change, negative = inhibition, usual class: inhibitors; Q9UIF8; 360,000 compounds, 4.4% hits; AlphaScreen BAZ2B-H3K14Ac peptide displacement; further: on the % scale 0 is the no-effect control and ±100 the full control effect; nearly all actives have a fitted effect of over 60% in size
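Protein-peptide AlphaScreen: BAZ2B 50 nM, b-H3K14Ac 50 nM, 1x PBS pH 7.4 + 0.01% Tween-20. Preincubation 30 min RT; cpd 30 min RT (top 110 uM); beads 20 min RT, light-protected.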
JMJD2A Tudor inh – blocks the human JMJD2A Tudor domain | AlphaScreen JMJD2A-Tudor / H3K4me3 peptide binding | O75164 | Potency, µM (series often up to 114 µM), inactives show top-dose activity change, negative = inhibition, actives largely listed as inhibitors | AID 504339 | 390,000 compounds, 4.4% hits; further: on the % scale 0 is the no-effect control and ±100 the full control effect; nearly all actives have a fitted effect of over 50% in size
HP1b chromo inh – blocks HP1-beta chromodomain binding to methylated histone tails. P83916. AlphaScreen HP1-beta / biotin-H3K9me3 peptide binding. Potency, µM (highest dose often 114 µM), for the others: at the top dose activity change, negative = inhibition, most hits filed as inhibitors. 390,000 compounds, 0.56% hits. AID 540317; further: nearly all actives have a fitted effect of over 70% in size
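AlphaScreen: HP1-beta (50 nM) preformed 30 min with biotin-H3(1-18)K9me3 peptide (50 nM) in PBS pH 7.4, 0.01% Tween-20. Compound added for 30 min at RT, then streptavidin donor/nickel chelate acceptor beads (10 ug/mL) for 30 min.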
L3MBTL1 inh – L3MBTL1 (human) inhibition; AlphaScreen L3MBTL1–H3K9me1 peptide binding; Potency, µM (doses to about 57.1 µM), inactives show top-dose activity, negative = inhibition, most hits filed as inhibitors; 230,000 compounds, 0.66% hits; AID 485360; further: on the % scale 0 is the no-effect control and ±100 the full control effect; nearly all actives have a fitted effect of over 60% in size
Target sequence (Q9Y468 whole entry, looked up): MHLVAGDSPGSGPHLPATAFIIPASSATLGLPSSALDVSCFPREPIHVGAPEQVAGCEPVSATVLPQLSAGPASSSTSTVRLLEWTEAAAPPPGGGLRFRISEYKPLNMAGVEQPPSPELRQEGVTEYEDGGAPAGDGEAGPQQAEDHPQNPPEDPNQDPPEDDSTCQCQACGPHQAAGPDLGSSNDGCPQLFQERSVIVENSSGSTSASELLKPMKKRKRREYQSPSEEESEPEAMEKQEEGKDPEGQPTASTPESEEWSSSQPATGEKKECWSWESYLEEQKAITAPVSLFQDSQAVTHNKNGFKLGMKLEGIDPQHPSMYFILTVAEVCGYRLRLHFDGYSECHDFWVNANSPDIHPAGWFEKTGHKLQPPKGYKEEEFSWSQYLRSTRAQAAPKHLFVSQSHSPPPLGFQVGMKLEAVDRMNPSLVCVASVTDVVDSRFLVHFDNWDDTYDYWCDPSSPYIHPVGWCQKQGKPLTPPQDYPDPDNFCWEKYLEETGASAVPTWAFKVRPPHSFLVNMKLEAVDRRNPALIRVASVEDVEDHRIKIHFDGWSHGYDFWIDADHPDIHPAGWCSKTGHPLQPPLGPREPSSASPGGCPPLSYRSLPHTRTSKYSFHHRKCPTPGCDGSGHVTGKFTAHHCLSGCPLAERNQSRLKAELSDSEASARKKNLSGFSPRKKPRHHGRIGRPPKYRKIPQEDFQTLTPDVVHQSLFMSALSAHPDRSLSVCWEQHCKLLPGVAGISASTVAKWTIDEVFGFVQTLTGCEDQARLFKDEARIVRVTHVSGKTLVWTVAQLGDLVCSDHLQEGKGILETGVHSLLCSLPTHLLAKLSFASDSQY
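L3MBTL1 (50 nM) pre-complexed 30 min with biotinylated H3(1-15)K9me1 peptide (75 nM), then compounds added for 30 min at room temperature; AlphaScreen streptavidin donor/nickel chelate acceptor beads (10 ug/mL final) read after 30 min dark incubation.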
* hit, by the source's call; ? = inconclusive; · = not tested or not shown; ! = not active in a repeat; [ ] = dose if it differs, or a comment. Hits are enriched below; roughly 12% of the tested compounds scored in any of these assays. The call rests on the fitted dose curve; in most records, active means well fitted curve in the direction sought with a large enough effect; inconclusive means small, poorly fitted or top-dose-only effect, or another doubt; inactive means no such curve, though single readings can be large; an effect the other way counts as inactive or inconclusive. Potency means the concentration at half of the fitted maximal effect.

SMILES	G9a inh	Sfp PPTase inh	BAZ2B block	JMJD2A Tudor inh	HP1b chromo inh	L3MBTL1 inh
COc1cc2c(cc1O)-c1ccccc1CN(C)C2	·	-21%	·	·	·	·
CC(C)OCCCn1c(=O)c2ccccc2n2c(-c3cc(Cl)ccc3O)nnc12	-45%[59 µM]	·	2%	-20%	38%	·
CC12CCC(C[N+](C)(CCC[N+](C)(C)C)C1)C2(C)C (centres undefined)	?	-23%	·	·	·	·
COC(=O)c1ccccc1NC(=O)NCc1ccco1	-1%[59 µM]	13%	7%	-13%	22%	-1%
COc1ccc(NC(=S)Nc2ccc(S(N)(=O)=O)cc2)c(OC)c1	56µM*	-14%	-38%	-10%	-10%	1%
COc1cccc(CN2CCC(C(=O)N3CCN(c4ccccc4F)CC3)CC2)c1	10µM*	-11%	-33%	8.9µM*	?	-5%
O=c1c(NCc2cccs2)nccn1-c1ccc(F)cc1	-10%[59 µM]	·	-20%	-18%	4%	·
CC(C)Oc1ccc(C(=O)Nc2nnc3n2CCS3)cc1	17%[59 µM]	·	-10%	-13%	29%[57 µM]	·
O=C(c1ccco1)N(Cc1ccccc1)Cc1ccccn1	79µM*	-18%	?	3%	54%	?
Cc1nc(-c2ccc(Cl)cc2)sc1CCNC(=O)C(=O)Nc1ccc2c(c1)OCCO2	22%[59 µM]	·	-2%	-12%	20%[57 µM]	·
O=C1C(=O)c2c(C(=O)c3ccccc3)coc2-c2ccccc21	45µM*	56µM*	?	-29%	-18%	·
Cc1ccc(-c2nc3ccc(NS(=O)(=O)c4ccccc4)cc3[nH]2)o1	?	35µM*	?	-28%	8%	·
COc1ccc(NC(=S)NNc2ccc(C(=O)O)cc2)cc1	79µM*	-34%	10%	-33%	?	·
CN(C)CCCN1C(=O)C(=O)/C(=C(/O)c2ccccc2)C1c1ccccn1 (centres undefined)	-65%	7%	-1%	·	·	1%
Cc1ccc(CSc2ncc(Cl)c(C(=O)Oc3ccc(F)cc3)n2)cc1	80%[59 µM]	·	61%	13%	64%	·
CCCC(=O)Nc1ccc(NC(=O)c2ccco2)cn1	-19%	9%	-2%	10%	32%	4%
COc1ccc(CCn2c(C)cc(C(=O)COC(=O)c3cnccn3)c2C)cc1	?	-7%	?	-29%	5%	·
COc1ccccc1OCc1n[nH]c(=S)n1Cc1ccccc1	13µM*	8%	-10%	32µM*	13%	·
ClC(Cl)(c1nnnn1-c1ccccc1)c1nnnn1-c1ccccc1	0.56µM*	2.8µM*	56µM*	20µM*	?	9%
COC(=O)N/N=C/c1cn(Cc2ccccc2F)c2ccccc12	-4%[12.7 µM]	-7%	?	-23%	11%	-7%
Cc1cc(C)c2c(CC(=O)N(Cc3ccc(Cl)cc3)Cc3ccco3)coc2c1	-16%[59 µM]	·	-30%	-17%	34%	·
C[C@H](CCC(=O)O)[C@H]1CC[C@@H]2[C@H]3[C@@H](C[C@@H](O)[C@]21C)[C@]1(C)CC[C@H](O)C[C@@H]1C[C@@H]3O	-2%[59 µM]	7%	·	·	·	·
Cc1c(NC(=O)c2cc(-c3cccs3)nc3ccccc23)c(=O)n(-c2ccccc2)n1C	30%[59 µM]	20%	-32%	-23%	8%	1%
COc1ccc(-c2nnc(SCC(=O)Nc3ccc(F)cc3)s2)cc1	0%[59 µM]	·	3%	11%	25%[57 µM]	·
CN(C)c1ccc(NC(=O)CCn2c(=S)oc3ccccc32)cc1	?	1%	25µM*	?	-2%	-1%
O=C(c1cc(-c2ccc(F)cc2)nc2ccccc12)N1CCC1	·	·	·	-1%	33%	0%
CCOC(=O)c1c(NC(=O)C2CC(Cl)=CCC2C(=O)O)sc2c1CCCCC2 (centres undefined)	45µM*	-12%	50µM*	?	-6%	·
N#Cc1nc(COc2ccccc2Cl)oc1NCc1ccc(F)cc1	45µM*	17%	?	?	4%	-13%
